Experimental data reported in PubChem BioAssay AID1159580 (chemical genetic matrix, 2015).
“And” between values parts separate entries of the source, which are not always exact repeats. Identical values can stand only once. Screen size: about 5,500 compounds; about 2,000 (36%) were called active. Inconclusive results (about 18%) are left out. No stated cut-off is given here; in the data, active means normalized growth mostly below about 0.91 (no sharp cut-off); inconclusive means no clear call, values can overlap the other calls; inactive means mostly above about 0.92. The list shows a part of the results.

Experiment: chemical genetic growth profiling, strain panel (AID 1159580);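 further: tested at 20 µM; growth read once vehicle control cultures reached saturation at 30 °C; 1 = growth at the plate median or of vehicle wells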
Details: S. cerevisiae deletion strains, growth OD
[1] = locus YBR229C, strain ROT2, stronger effect = lower value
[2] = locus YDL101C, strain DUN1, stronger effect = lower value
[3] = locus YDR150W, strain NUM1, stronger effect = lower value
[4] = locus YEL061C, strain CIN8, stronger effect = lower value
[5] = locus YGR078C, strain PAC10, stronger effect = lower value
[6] = locus YHR030C, strain SLT2, stronger effect = lower value
[7] = locus YJR043C, strain POL32, stronger effect = lower value
[8] = locus YJR075W, strain HOC1, stronger effect = lower value
[9] = locus YLR039C, strain RIC1, stronger effect = lower value
[10] = locus YLR262C, strain YPT6, stronger effect = lower value
[11] = locus YMR307W, strain GAS1, stronger effect = lower value
[12] = locus YPL055C, strain LGE1, stronger effect = lower value
[13] = locus YPL241C, strain CIN2, stronger effect = lower value

Measured: normalized growth

Oc1c(Cl)cc(Cl)cc1Sc1cc(Cl)cc(Cl)c1O
active: locus YAL021C, strain ccr4, stronger effect = lower value 0.067 | locus YAL026C, strain drs2, stronger effect = lower value 0.0634 | locus YAL030W, strain snc1, stronger effect = lower value 0.0557 | locus YBL061C, strain skt5, stronger effect = lower value 0.0575 | locus YBR009C, strain hhf1, stronger effect = lower value 0.061 | locus YBR023C, strain chs3, stronger effect = lower value 0.0607 | locus YBR171W, strain sec66, stronger effect = lower value 0.077 | locus YBR231C, strain swc5, stronger effect = lower value 0.0615 | locus YBR279W, strain paf1, stronger effect = lower value 0.0577 | locus YCL011C, strain gbp2, stronger effect = lower value 0.0589 | locus YCL016C, strain dcc1, stronger effect = lower value 0.064 | locus YCL069W, strain vba3, stronger effect = lower value 0.0603 | locus YCR088W, strain abp1, stronger effect = lower value 0.0604 | locus YDL005C, strain med2, stronger effect = lower value 0.0721 | locus YDL040C, strain nat1, stronger effect = lower value 0.0555 | locus YDR001C, strain nth1, stronger effect = lower value 0.0578 | locus YDR069C, strain doa4, stronger effect = lower value 0.0618 | locus YDR137W, strain rgp1, stronger effect = lower value 0.09 | locus YDR159W, strain sac3, stronger effect = lower value 0.0888 | locus YDR195W, strain ref2 0.123 | locus YDR297W, strain sur2, stronger effect = lower value 0.0581 | locus YDR334W, strain swr1, stronger effect = lower value 0.0632 | locus YDR335W, strain msn5, stronger effect = lower value 0.0596 | locus YDR392W, strain spt3, stronger effect = lower value 0.081 | locus YEL003W, strain gim4, stronger effect = lower value 0.0535 | locus YEL037C, strain rad23, stronger effect = lower value 0.0573 | locus YEL061C, strain CIN8 (second series), stronger effect = lower value 0.0607 | locus YER015W, strain faa2, stronger effect = lower value 0.0587 | locus YER016W, strain bim1, stronger effect = lower value 0.0576 | locus YER111C, strain swi4, stronger effect = lower value 0.0718 | locus YER155C, strain BEM2 (second series), stronger effect = lower value 0.0937 | locus YFR010W, strain ubp6, stronger effect = lower value 0.0679 | locus YGL167C, strain pmr1, stronger effect = lower value 0.0712 | locus YGL173C, strain kem1, stronger effect = lower value 0.0685 | locus YGL227W, strain vid30, stronger effect = lower value 0.0624 | locus YGL240W, strain doc1, stronger effect = lower value 0.0755 | locus YGL253W, strain hxk2, stronger effect = lower value 0.0537 | locus YHR013C, strain ard1, stronger effect = lower value 0.105 | locus YHR027C, strain rpn1, stronger effect = lower value 0.0591 | locus YHR079C, strain IRE1, stronger effect = lower value 0.129 | locus YHR142W, strain chs7, stronger effect = lower value 0.0784 | locus YJL092W, strain hpr5, stronger effect = lower value 0.0598 | locus YJL095W, strain BCK1 (second series), stronger effect = lower value 0.0564 | locus YJL115W, strain asf1, stronger effect = lower value 0.0719 | locus YJL129C, strain trk1, stronger effect = lower value 0.0818 | locus YJL154C, strain vps35, stronger effect = lower value 0.0607 | locus YJL164C, strain tpk1, stronger effect = lower value 0.0913 | locus YJL166W, strain qcr8, stronger effect = lower value 0.0591 | locus YJR066W, strain TOR1, stronger effect = lower value 0.00096 | locus YKL160W, strain elf1, stronger effect = lower value 0.0607 | locus YKR026C, strain gcn3, stronger effect = lower value 0.0616 | locus YKR091W, strain srl3, stronger effect = lower value 0.0572 | locus YLL001W, strain dnm1, stronger effect = lower value 0.0641 | locus YLL026W, stronger effect = lower value 0.0559 | locus YLL041C, strain sdh2, stronger effect = lower value 0.0561 | locus YLR027C, strain aat2, stronger effect = lower value 0.0575 | locus YLR113W, strain HOG1, stronger effect = lower value 0.152 | locus YLR221C, strain rsa3, stronger effect = lower value 0.0589 | locus YLR258W, strain gsy2, stronger effect = lower value 0.0608 | locus YLR262C, strain YPT6 (second series), stronger effect = lower value 0.0722 | locus YLR320W, strain mms22, stronger effect = lower value 0.0755 | locus YLR342W, strain FKS1, stronger effect = lower value 0.0628 | locus YLR357W, strain rsc2, stronger effect = lower value 0.119 | locus YLR370C, strain arc18, stronger effect = lower value 0.0603 | locus YLR384C, strain iki3, stronger effect = lower value 0.0584 | locus YML120C, strain ndi1, stronger effect = lower value 0.0563 | locus YMR058W, strain fet3, stronger effect = lower value 0.0603 | locus YMR125W, strain sto1, stronger effect = lower value 0.0858 | locus YMR129W, stronger effect = lower value 0.0578 | locus YMR205C, strain PFK2, stronger effect = lower value 0.0864 | locus YMR231W, strain pep5, stronger effect = lower value 0.0649 | locus YNL071W, strain lat1, stronger effect = lower value 0.0603 | locus YNL183C, strain NPR1, stronger effect = lower value -0.00055 | locus YNL209W, strain ssb2, stronger effect = lower value 0.0572 | locus YNL248C, strain rpa49, stronger effect = lower value 0.0762 | locus YNL322C, strain KRE1 (second series), stronger effect = lower value 0.0643 | locus YNR049C, strain mso1, stronger effect = lower value 0.0565 | locus YOR001W, strain rrp6, stronger effect = lower value 0.0689 | locus YOR070C, strain gyp1, stronger effect = lower value 0.0566 | locus YOR080W, strain dia2, stronger effect = lower value 0.0627 | locus YOR083W, strain WHI5, stronger effect = lower value 0.0603 | locus YOR106W, strain vam3, stronger effect = lower value 0.0687 | locus YOR231W, strain MKK1, stronger effect = lower value 0.118 | locus YOR265W, strain rbl2, stronger effect = lower value 0.0558 | locus YOR270C, strain vph1, stronger effect = lower value 0.113 | locus YOR290C, strain snf2, stronger effect = lower value 0.0666 | locus YPL051W, strain arl3, stronger effect = lower value 0.0608 | locus YPL078C, strain atp4, stronger effect = lower value 0.0682 | locus YPL106C, strain sse1, stronger effect = lower value 0.111 | locus YPL240C, strain hsp82, stronger effect = lower value 0.0577 | locus YPL256C, strain CLN2, stronger effect = lower value 0.147
0.99 (inactive) and 0.152 (active): [6]
inactive: locus YBR021W, strain FUR4, stronger effect = lower value 0.989 | [1] 0.998 | locus YCL029C, strain bik1, stronger effect = lower value 0.964 | locus YDL035C, strain GPR1, stronger effect = lower value 1.05 | locus YDL074C, strain BRE1, stronger effect = lower value 0.979 | [2] 0.978 | locus YDL185W, strain tfp1, stronger effect = lower value 0.966 | locus YDL192W, strain arf1, stronger effect = lower value 0.992 | locus YDR101C, strain arx1, stronger effect = lower value 0.978 | [3] 0.982 | locus YDR162C, strain NBP2, stronger effect = lower value 1.01 | locus YDR318W, strain mcm21, stronger effect = lower value 0.98 | locus YDR388W, stronger effect = lower value 0.983 | locus YDR502C, strain sam2, stronger effect = lower value 0.985 | [4] 0.988 | locus YER110C, stronger effect = lower value 0.964 | locus YER155C, strain BEM2, stronger effect = lower value 0.985 | locus YER167W, strain BCK2, stronger effect = lower value 0.996 | locus YGL078C, strain dbp3, stronger effect = lower value 0.984 | locus YGL086W, strain mad1, stronger effect = lower value 0.995 | locus YGL248W, strain PDE1, stronger effect = lower value 0.981 | [5] 0.981 | locus YGR135W, strain pre9, stronger effect = lower value 0.98 | locus YGR229C, strain SMI1, stronger effect = lower value 1.02 | locus YGR252W, strain gcn5, stronger effect = lower value 1.03 | locus YHR079C, strain IRE1 (second series), stronger effect = lower value 0.966 | locus YHR094C, strain hxt1, stronger effect = lower value 0.976 | locus YHR129C, strain ARP1, stronger effect = lower value 0.994 | locus YHR200W, strain rpn10, stronger effect = lower value 0.97 | locus YIL066C, strain RNR3, stronger effect = lower value 1.01 | locus YIL073C, strain SPO22, stronger effect = lower value 0.942 | locus YIL125W, strain kgd1, stronger effect = lower value 0.996 | locus YIR030C, strain dcg1, stronger effect = lower value 1.01 | locus YJL134W, strain LCB3, stronger effect = lower value 0.989 | locus YJL168C, strain set2, stronger effect = lower value 0.984 | locus YJL187C, strain SWE1 (second series), stronger effect = lower value 0.969 | [7] 1.05 | [8] 0.962 | locus YKL009W, strain mrt4, stronger effect = lower value 0.956 | locus YKL068W, stronger effect = lower value 0.978 | locus YKL085W, strain MDH1 (second series), stronger effect = lower value 0.973 | locus YKL085W, strain MDH1, stronger effect = lower value 0.973 | locus YKR001C, strain vps1, stronger effect = lower value 1.01 | [9] 0.945 | locus YLR058C, strain SHM2, stronger effect = lower value 0.984 | locus YLR102C, strain apc9, stronger effect = lower value 0.962 | [10] 1 | locus YLR268W, strain sec22, stronger effect = lower value 0.976 | locus YLR330W, strain CHS5, stronger effect = lower value 0.995 | locus YLR342W, strain FKS1 (second series), stronger effect = lower value 1.05 | locus YLR371W, strain rom2, stronger effect = lower value 0.994 | locus YLR418C, strain cdc73, stronger effect = lower value 0.979 | locus YML016C, strain PPZ1, stronger effect = lower value 0.991 | locus YML032C, strain rad52, stronger effect = lower value 0.986 | locus YML124C, strain tub3, stronger effect = lower value 0.989 | locus YMR078C, strain ctf18, stronger effect = lower value 0.989 | locus YMR223W, strain ubp8, stronger effect = lower value 0.991 | [11] 1.17 | locus YNL067W, strain RPL9B, stronger effect = lower value 0.941 | locus YNL233W, strain BNI4, stronger effect = lower value 0.966 | locus YNL250W, strain rad50, stronger effect = lower value 0.98 | locus YNL271C, strain bni1, stronger effect = lower value 0.996 | locus YNL298W, strain CLA4, stronger effect = lower value 0.967 | locus YNL307C, strain MCK1, stronger effect = lower value 0.975 | locus YNR052C, strain pop2, stronger effect = lower value 0.982 | locus YOL006C, strain TOP1, stronger effect = lower value 0.921 | locus YOL012C, strain htz1 0.709 | locus YOL147C, strain pex11, stronger effect = lower value 0.975 | locus YOR061W, strain CKA2, stronger effect = lower value 0.994 | locus YOR069W, strain VPS5, stronger effect = lower value 0.989 | locus YOR136W, strain idh2, stronger effect = lower value 0.978 | locus YOR144C, strain elg1, stronger effect = lower value 0.993 | locus YOR184W, strain ser1, stronger effect = lower value 0.979 | locus YOR316C, strain cot1, stronger effect = lower value 0.97 | [12] 0.973 | [13] 0.984 | locus YPR119W, strain clb2, stronger effect = lower value 0.985 | locus YPR141C, strain kar3, stronger effect = lower value 0.979 | locus YPR163C, strain tif3, stronger effect = lower value 0.983 | locus YPR167C, strain met16, stronger effect = lower value 0.986 | strain wtn01, stronger effect = lower value 0.995
0.951 (inactive) and 0.106 (active): locus YJL095W, strain BCK1, stronger effect = lower value

Clc1cncc(Cl)c1N/N=C\C1CC2C=CC1C2 (configuration not stated)
active: [6] 0.644 | locus YHR087W, strain rtc3, stronger effect = lower value 0.874 | [9] 0.599 | locus YLR085C, strain ARP6, stronger effect = lower value 0.74 | [10] 0.601 | locus YML094W, strain GIM5, stronger effect = lower value 0.838 | locus YNL298W, strain CLA4 (second series), stronger effect = lower value 0.799 | locus YPR135W, strain CTF4, stronger effect = lower value 0.622
inactive: locus YAL013W, strain DEP1, stronger effect = lower value 0.937 | [1] 0.939 | locus YCL061C, strain MRC1, stronger effect = lower value 0.928 | [2] 0.926 | locus YDL134C, strain PPH21, stronger effect = lower value 1.01 | [3] 0.915 | [4] 0.914 | [5] 0.967 | locus YJL187C, strain SWE1, stronger effect = lower value 0.989 | [7] 1 | [8] 0.935 | locus YLR058C, strain SHM2 (second series), stronger effect = lower value 0.99 | locus YMR219W, strain ESC1, stronger effect = lower value 0.988 | locus YMR263W, strain SAP30, stronger effect = lower value 0.939 | [11] 0.878 | locus YNL153C, strain GIM3, stronger effect = lower value 0.957 | locus YNL322C, strain KRE1, stronger effect = lower value 0.986 | locus YNR030W, strain Alg12, stronger effect = lower value 0.924 | [12] 0.872 | [13] 0.871
